Source: PubChem BioAssay (NCATS)
Records with an inconclusive call do not appear. Where a call stands in place of a potency, no number is given. Unmarked numbers belong to inactive results. Activity calls are given as the source filed them. Calls follow the shape of the dose curve; as a rule, active = well fitted curve in the direction sought with a large enough effect; inconclusive = small, poorly fitted or top-dose-only effect, or another doubt; inactive = no such curve, though single readings can be large; an effect the other way counts as inactive or inconclusive.

Columns and labels:
[1] = biological target: Cellular tumor antigen p53 (Homo sapiens) (UniProt P04637); assay: Primary qHTS for small molecule compounds that upregulate eGFP-tagged delta133p53alpha (in N-terminal) cells. (AID 2060322); conditions: NCI-H358 eGFP-delta133p53alpha fluorescence, 24 h; activation: active compounds read high; also: nearly all actives have a fitted effect of over 75% in size; also: potency is read from the fitted curve at half-maximal effect;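 as to activation: cells pre-induced with doxycycline then dosed without doxycycline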
Cellular tumor antigen p53 (Homo sapiens), sequence (P04637 whole entry, looked up): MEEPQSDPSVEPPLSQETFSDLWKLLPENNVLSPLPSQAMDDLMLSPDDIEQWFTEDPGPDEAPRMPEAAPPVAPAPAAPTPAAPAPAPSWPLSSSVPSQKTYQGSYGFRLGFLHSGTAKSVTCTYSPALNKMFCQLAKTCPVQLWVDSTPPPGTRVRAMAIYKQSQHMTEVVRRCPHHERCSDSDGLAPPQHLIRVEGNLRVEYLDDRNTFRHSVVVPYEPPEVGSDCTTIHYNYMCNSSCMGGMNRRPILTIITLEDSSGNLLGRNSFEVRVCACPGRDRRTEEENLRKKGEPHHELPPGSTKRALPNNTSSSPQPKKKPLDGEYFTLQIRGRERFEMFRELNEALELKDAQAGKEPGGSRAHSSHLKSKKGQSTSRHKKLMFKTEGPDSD
Procedure, shortened: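 NCI-H358 cells pre-induced 24 h with 10 ng/ml doxycycline for eGFP-delta133p53alpha, plated dox-free and exposed 24 h at 37C to titrated compounds. Fixed, Hoechst-stained; gated GFP peak intensity by laser scanning cytometry, normalized to DMSO (0%) and 57.5 uM 5-azacytidine (100%).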

[2] = biological target: Aldehyde dehydrogenase, mitochondrial (Homo sapiens) (UniProt P05091); assay: qHTS for Inhibitors of the Aldehyde Dehydrogenase Family (ALDH2) Primary screen (AID 2061308); conditions: ALDH2 enzyme inhibition qHTS, 1536-well; series mostly up to 56 µM; also: nearly all actives have a fitted effect of over 55% in size
[3] = biological target: Retinaldehyde dehydrogenase 3 (Homo sapiens) (UniProt P47895); assay: qHTS for Inhibitors of the Aldehyde Dehydrogenase Family (ALDH1A3) Primary screen (AID 2061315); conditions: ALDH inhibition qHTS; series mostly up to 56 µM

Compound	activation [1]	Potency [2]	Potency [3]	activity change, negative = inhibition [2]	activity change, negative = inhibition [3]	Potency [1]
O=S(=O)(O)c1ccc(Nc2ncnc3c2ncn3[C@@H]2O[C@H](CO)[C@@H](O)[C@H]2O)cc1	-3%	inactive	inactive			
C[C@@H]1O[C@@H](O[C@H]2[C@H](OC(=O)[C@]34CCC(C)(C)C[C@H]3C3=CCC5[C@@]6(C)CC[C@H](O[C@@H]7O[C@H](C(=O)O)[C@@H](O)[C@H](O)[C@H]7O[C@@H]7O[C@H](CO)[C@H](O)[C@H](O)[C@H]7O)[C@@](C)(C=O)C6CC[C@@]5(C)[C@]3(C)C[C@H]4O)O[C@H](C)[C@H](O[C@@H]3O[C@H](C)[C@H](O)[C@H](O)[C@H]3O)[C@@H]2O)[C@H](O)[C@H](O)[C@H]1O[C@@H]1OC[C@@H](O)[C@H](O[C@@H]2O[C@H](CO)[C@@H](O)[C@H](O)[C@H]2O)[C@H]1O (stereo partly drawn)	-6.87%			-7.78% [at 11.2 µM]	-11.5% [at 11.2 µM]	
CC1CCC2C(C)(C)[C@H](O)CC[C@]2(C)C12Cc1c(O)cc3c(c1O2)CN(C(CCC(=O)O)C(=O)O)C3=O (stereo partly drawn)	-2.29%	inactive	inactive			
CC(C)c1ccc2c(c1)C(O)CC1C(C)(CO)CCCC21C (stereo not drawn)	-12.5%	inactive	inactive			
CC(=O)NC1CC(=O)C23C(=O)NC(Cc4c[nH]c5ccccc45)C2C(C)=C(C)C(O)C3/C=C/CC(C)/C=C(/C)C(O)C1O (stereo not drawn)	8.93%	inactive	inactive			
CC1=CC2/C=C(\C)CCC3OC(C)(C)OC3CCC(=O)C23C(=O)NC(CC(C)C)C3C1C (stereo not drawn)	-10.7%	inactive	inactive			
O=C(O)CCc1cc2ccoc2cc1O[C@@H]1O[C@H](CO)[C@@H](O)[C@H](O)[C@H]1O	6.11%	inactive	inactive			
COc1ccccc1[C@@H]1C2=C(CC(C)(C)CC2=O)Nc2n[nH]c(C(F)(F)F)c21	9.67%	inactive	inactive			
CC(=O)OCC(=O)Nc1cc(C#N)cc(NC(=O)COC(C)=O)c1Cl	2.33%	inactive	inactive			
CC(C)CC(=O)OC1OC=C(CO[C@@H]2O[C@H](CO)[C@@H](O)[C@H](O)[C@H]2O)C2CC(O)C(O)(CO)C12 (stereo partly drawn)	15.2%	inactive	inactive			
O=C(/C=C/c1ccc(O)cc1)OC[C@]12O[C@H]1[C@@H](O)[C@@H]1C=CO[C@@H](O[C@@H]3O[C@H](CO)[C@@H](O)[C@H](O)[C@H]3O)[C@@H]12	18.3%	inactive	inactive			
COc1cc(NC(=O)Nc2cccc(CNC(=O)O[C@H]3CCOC3)c2)ccc1-c1cnco1	7.14%	inactive	inactive			
O=C(O)c1cccc(CN2C(=O)/C(=C(\c3ccccc3)c3ccc(Cl)cc3)c3ccccc32)c1	-4.46%	inactive	inactive			
CC1(C)C2CC[C@]3(C)C(C(=O)C=C4[C@H]5C[C@@](C)(C(=O)O)CC[C@]5(C)CC[C@]43C)[C@@]2(C)CC[C@@H]1O (stereo partly drawn)	6.87%	inactive	inactive			
NCCOCCOCCNC(=O)Cc1ccc(Nc2nc(NCc3ccc(F)cc3)nc(NCC3CCCCC3)n2)cc1	2.33%	inactive	inactive			
C#Cc1cnc2[nH]c(=O)n(C(CC)CC)c2n1	-4.77%	inactive	inactive			
C=C(C)C(=O)O[C@H]1[C@H]2C(=C)C(=O)O[C@@H]2C[C@@H](C)/C=C\C(=O)[C@](C)(O)[C@@H]1OC(C)=O		inactive	inactive			4.65 µM (active)
CCCCC(=O)N(Cc1ccc(-c2ccccc2-c2nn[nH]n2)cc1)C(C(=O)O)C(C)C (stereo not drawn)	0%	inactive	inactive			
CC[C@@H](C)[C@H](N)C(=O)N1Cc2ccccc2C1	3.82%	inactive	inactive			
CC(C)(C)NS(=O)(=O)c1ccc(-c2ccc3[nH]nc(N)c3c2)cc1	0%	inactive	inactive			
Cc1ncc([N+](=O)[O-])n1C[C@H](O)CN1CCOCC1	2.33%	inactive	inactive			
CC12CCC(OC3OC(CO)C(O)C(O)C3OC3OC(CO)C(O)C(O)C3O)CC1CCC1C2CCC2(C)/C(=C3/COC(=O)C3)CCC12O (stereo not drawn)	-0.763%	inactive	inactive			
O=C(O)c1cccc(C(=O)CCC2OC(n3cnc4c(=O)[nH]cnc43)C(O)C2O)c1 (stereo not drawn)	15.3%	inactive	inactive			
NC(=O)[C@H]1CCCCc2c1[nH]c1ccc(Cl)cc21	15%	inactive	inactive			
C=C(C(=O)OC)C1C(O)CC2(C)C(=O)CCC(O)(CO)C2C1O (stereo not drawn)	-14.3%	inactive	inactive			
COc1ccc([C@H]2OC[C@H]3O[C@@H](O[C@H]4[C@@H]2NC[C@@H]4O)[C@H](O)[C@H]3O)cc1		inactive	inactive			5.24 µM (active)
